From PubChem BioAssay (NCATS) come the findings set out here.

The test system of assay [1] is CRL-7250. Kind of assay: Cytotoxic Profiling of Annotated Libraries Using Quantitative High-Throughput Screening (AID 1296008). For max response: % is set by controls: 0 for no effect and ±100 for the full control effect. Note: potency is the fitted concentration of half-maximal effect. The following applies: Five cell lines viability, CellTiter-Glo ATP luminescence, 48-72 h; max response: active compounds read low. The method in brief: (§1)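 Cytotoxicity was measured as CellTiter-Glo ATP luminescence, read after 10 min at room temperature. Compound treatment of the cells lasted 48 or 72 hr at 37 degrees Celsius in a qHTS format.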

The subject of assay [2] is HEK293. The description is as above. The conditions noted are these: Five cell lines viability, CellTiter-Glo ATP luminescence, 48-72 h; max response: active compounds read low. The method in brief: as §1
For orientation: In ATP-based viability assays light output follows the ATP content of the culture.

Assay [3] has as its system HaCat. The assay is described as above. The conditions noted are these: Five cell lines viability, CellTiter-Glo ATP luminescence, 48-72 h; max response: active compounds read low. The method in brief:
as §1

For assay [4], the system named is NIH3T3. The description is as above. The conditions noted are these: Five cell lines viability, CellTiter-Glo ATP luminescence, 48-72 h; max response: active compounds read low. The gist of the method: as §1
Assay [5] has as its system HACAT. Briefly: qHTS assay to identify novel small-molecules to repurpose for Merkel cell carcinoma treatment (AID 1296009). The conditions noted are these: MCC and control cell lines, CellTiter-Glo viability, 72 h; at 44.8 µM (top of the series) unless noted. The gist of the method: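 Cell viability, measured as CellTiter-Glo luminescence, was normalized between DMSO and no-cell wells. The cells had been exposed to 8- or 11-point compound dilutions for 72 hr at 37 degree celsius.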
A general note: Quantitative high-throughput screening tests each substance at several concentrations.

Molecules are shown by their SMILES. Inconclusive results are not listed. Values without a mark were called inactive. Active and inactive are the calls of the source. Calls come from the whole dose curve; as a rule, active = well fitted inhibition curve with a large enough effect; inconclusive = small, poorly fitted or top-dose-only effect; inactive = flat fitted curve, though single readings scatter.
Note: nearly all actives have a fitted effect of over 60% in size.

As to `C=C(C)C(=O)OC1CC2(C)OC(=CC2=O)C(=C)CC2OC(=O)C(=C)C12` (stereo not drawn), the Potency is 3.21 µM (active) in assay [1], 0.718 µM (active) in assay [2], 5.08 µM (active) in assay [3] and 2.86 µM (active) in assay [4].
On the same counts, the results for `Cc1ccc(C(=O)Nc2ccc(CN3CCN(C)CC3)c(C(F)(F)F)c2)cc1C#Cc1cnc2[nH]ncc2c1` are 0.058 µM (active), 5.8 µM (active), 1.64 µM (active) and 0.58 µM (active).
As for `COC1CC/C=C(\C)C(=O)Nc2cc(O)cc(c2)CC(C)CC(OC)C(O)C(C)/C=C(\C)C1OC(N)=O` (stereo not drawn), the Potency is 3.17 µM (active) in assay [1], 2.52 µM (active) in assay [2] and 7.09 µM (active) in assay [3].
For `Cc1nc(-c2cn3c(n2)-c2ccc(-c4cnn(C(C)(C)C(N)=O)c4)cc2OCC3)n(C(C)C)n1`, the max response in assay [1] is 4.52%. Besides, the Potency was 6.51 µM (active) in assay [2], 2.91 µM (active) in assay [3] and 5.17 µM (active) in assay [4].
For `CC(C)c1cc2c(N3CCN(C4=NCC(C)(C)S4)CC3)ncnc2s1`, the Potency in assay [1] was 3.66 µM (active); in assay [2], 1.3 µM (active). Moreover, the compound was called inactive in assay [3] and in assay [5]. The max response in assay [4] is -29.7%.
With `COc1cc(N2CCC(N)CC2)ccc1Nc1ncc(Cl)c(-c2c[nH]c3ccccc23)n1`, the Potency in assay [1] is 6.51 µM (active); in assay [2], 4.61 µM (active); in assay [3], 5.17 µM (active); in assay [4] it was 2.31 µM (active).
Regarding `CC(C)=C1C[C@@]2(C)C(=CC1=O)CC[C@@H](OC(=O)/C(C)=C/CO)[C@@H]2C`, the Potency in assay [1] was 3.21 µM (active); in assay [2], 1.28 µM (active). Further, the compound was called inactive in assay [3] and in assay [5]. Also, the max response in assay [4] was -20.7%.
In the case of `CC(=O)OC(C)(C)/C=C/C(=O)[C@](C)(O)[C@H]1C(O)C[C@@]2(C)[C@@H]3CC=C4[C@@H](C=C(O[C@@H]5O[C@H](CO)[C@@H](O)[C@H](O)[C@H]5O)C(=O)C4(C)C)[C@]3(C)C(=O)C[C@]12C` (stereo partly drawn), the result in assay [1], in assay [3] and in assay [4] was inactive. In addition, the max response in assay [2] was -18.4%. For the same compound, the outcome in assay [5] is “inactive [at 17.4 µM]”.
On to `CCc1c[nH]c2ncnc(N3CC[C@](N)(CNC(=O)c4ccc(F)cc4F)C3)c12`, for which the results for the max response in assay [1], in assay [3] and in assay [4] were -13.8%, -5.86% and 4.64%, respectively. For the same compound, the Potency in assay [2] is 1.16 µM (active).
Take `COc1cc(Br)c(S(=O)(=O)Nc2ccc(Cl)c(O[C@@H]3CCN(C)C3)c2)cc1OC`: the compound was called inactive in assay [1], in assay [3] and in assay [5]. The Potency in assay [2] is 7.31 µM (active). Besides, the max response in assay [4] is -15.8%.
Consider `O=C(Cc1cccc(OC(F)(F)F)c1)Nc1ccc(CCCCc2nnc(NC(=O)Cc3ccccn3)s2)nn1`, for which the Potency in assay [1] was 0.0166 µM (active); in assay [2], 16.6 µM (active); in assay [3] it was 23.4 µM (active); in assay [4], 26.3 µM (active).
With `CN1CCC(NC(=O)c2cc(-c3c(O)cc(O)cc3Oc3ccc([N+](=O)[O-])cc3)on2)CC1`, the Potency in assay [1] was 0.366 µM (active); in assay [2] it was 0.206 µM (active); in assay [3] it was 1.46 µM (active); in assay [4], 5.8 µM (active).
Consider `CCOC(=O)[C@@]1(CCCCCCOc2ccc(Cl)cc2)CO1`, for which the max response in assay [1] is -16.7%; in assay [3] it was 3.74%; in assay [4], -15.5%. Also, the Potency in assay [2] was 8.31 µM (active).
Regarding `COc1cc(N2CCC(O)CC2)ccc1Nc1nc(Nc2ccccc2S(=O)(=O)C(C)C)c2[nH]cnc2n1`, in assay [1], the max response is -7.74%. The Potency in assay [2] was 5.8 µM (active); in assay [3], 18.4 µM (active); in assay [4], 7.31 µM (active).
On to `COC(=O)c1cc2c(C(F)(F)F)cc(-c3ccccc3)cc2n1O`, for which the results for the max response in assay [1] and in assay [2] were -4.54% and 0.379%, respectively. Besides, the result in assay [3], in assay [4] and in assay [5] was inactive.
For the compound `CCc1cc(C(N)=O)ccc1-n1nc(C(C)C)c2c(-n3cnc(-c4cnn(C)c4)c3)ccnc21`, the figures for the Potency in assay [1] and in assay [4] were 4.11 µM (active) and 1.3 µM (active), respectively. Also, the max response is -117% in assay [2] and -102% in assay [3].
Take `Cc1ccccc1C(C(=O)NC1CCCCC1)N(C(=O)Cn1cnc2ccccc21)c1cccc(F)c1` (stereo not drawn): the max response in assay [1] is -31.4%. Further, the Potency in assay [2] is 16.4 µM (active); in assay [3], 8.2 µM (active); in assay [4] it was 18.4 µM (active).
As to `COc1ccc(C[C@H]2COC(=O)[C@@H]2Cc2ccc(O[C@@H]3O[C@H](CO)[C@@H](O)[C@H](O)[C@H]3O)c(OC)c2)cc1OC`, the Potency in assay [1] was 0.893 µM (active); in assay [2], 1.78 µM (active). Besides, the max response was -11.8% in assay [3] and -30.4% in assay [4].
On the same counts, the results for `Cc1cc(-c2nc(-c3ccc(OC(F)(F)F)cc3)no2)nn1Cc1ccnc(N2CCN(C3CC3)CC2)c1` are 0.0259 µM (active), 0.0065 µM (active), 4.17% and -14.2%.
As to `CN1C(=O)c2sccc2N(C)c2nc(Nc3ccc(S(N)(=O)=O)cc3)ncc21`, the Potency was 7.41 µM (active) in assay [1], 11.7 µM (active) in assay [2], 18.6 µM (active) in assay [3] and 16.6 µM (active) in assay [4].
Take `C[C@@H]1CN(CC(=O)N2CC(C)(C)c3ncc(Cc4ccc(F)cc4)cc32)[C@@H](CN2CCOC[C@H]2C)CN1`: the max response in assay [1] is -4.83%; in assay [2], -21.9%. Also, the compound was called inactive in assay [3], in assay [4] and in assay [5].
For `C/C1=C\[C@@H](C)C[C@@H](C)[C@@H](Cc2cnco2)OC(=O)/C(C)=C/[C@@H](C)C[C@@H](C)[C@@H](Cc2cnco2)OC1=O`, the Potency in assay [1] is 2.52 µM (active); in assay [2], 0.632 µM (active). For the same compound, the max response in assay [3] is -7.73%; in assay [4] it was -16.6%.
